# From PubChem BioAssay
# The source made the active and inactive calls. How the calls were made is not given here.
# Target: Pantothenate synthetase (Mycobacterium tuberculosis (strain ATCC 25618 / H37Rv)) (UniProt P9WIL5)
# Assay: Recombinant Mtb pantothenate synthetase (PanC) inhibitors, coupled enzyme, confirmatory (AID 375);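 further: 0% = full reaction with vehicle and 100% = no enzyme background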
# Conditions: coupled enzyme assay; at 10 µM, active compounds read high
# Sequence of Pantothenate synthetase (Mycobacterium tuberculosis (strain ATCC 25618 / H37Rv)) (P9WIL5 whole entry, looked up): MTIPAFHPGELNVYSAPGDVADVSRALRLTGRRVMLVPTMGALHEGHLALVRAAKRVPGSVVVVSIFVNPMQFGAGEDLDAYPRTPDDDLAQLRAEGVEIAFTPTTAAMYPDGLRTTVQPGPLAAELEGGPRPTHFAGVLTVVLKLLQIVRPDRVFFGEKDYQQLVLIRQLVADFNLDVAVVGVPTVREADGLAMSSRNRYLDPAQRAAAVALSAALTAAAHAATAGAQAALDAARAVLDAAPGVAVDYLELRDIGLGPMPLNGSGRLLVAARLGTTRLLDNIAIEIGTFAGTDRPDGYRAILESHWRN
row,Compound,inhibition
1,CCn1c(CSc2nnc(-c3cccnc3)n2-c2ccccc2C)nc2cc(C(=O)O)ccc21,0% (inactive)
2,CCOC(=O)c1oc2ccccc2c1CSc1nnnn1-c1ccc(C)cc1,1% (inactive)
3,COc1ccc(CNC(=O)c2nnn(Cc3ccc(OC)cc3)c2N)cc1,0% (inactive)
4,CC1=C(C(=O)Nc2ccccc2)C(c2ccccn2)n2nc(CCCO)nc2N1 (stereo not given),7% (inactive)
5,Cc1cc(N)n2nc(-c3ccccc3)cc2n1,0% (inactive)
6,COc1ccc(CC(NC(C)=O)C(=O)NC2CCN(c3nc(C)cc(C)c3C#N)CC2)c(OC)c1 (stereo not given),0% (inactive)
7,COc1ccccc1-c1nnc(NC(=O)c2ccc(S(=O)(=O)N(C)Cc3ccccc3)cc2)o1,0% (inactive)
8,O=C(NCCc1ccccc1)C1CCN(S(=O)(=O)N2CCC3(CC2)OCCO3)CC1,4% (inactive)
9,COc1cccc(N2CCN(Cc3cccnc3)CC2)c1,3% (inactive)
10,CCOCC(=O)Nc1c(C(=O)Nc2ccc(OC)cc2OC)oc2ccccc12,0% (inactive)
11,CC(=O)c1ccc(-n2nnnc2SCC(=O)N2CCc3ccccc3C2)cc1,0% (inactive)
12,COc1ccc(C)cc1NCc1cccc(OC)c1OC,0% (inactive)
13,COCCCNC(=O)CCc1nc(-c2ccccc2Cl)no1,0% (inactive)
14,CO[C@H]1C=CO[C@@]2(C)Oc3c(C)c(O)c4c(O)c(c(C=NN5CCN(C)CC5)c(O)c4c3C2=O)NC(=O)C(C)=CC=C[C@H](C)[C@H](O)[C@@H](C)[C@@H](O)[C@@H](C)[C@H](OC(C)=O)[C@@H]1C,3% (inactive)
15,CCC(C(=O)NC(C)CCc1ccco1)n1nc(C)n2c(cc3occc32)c1=O (stereo not given),0% (inactive)
16,CC(C)c1nnc(SCC(=O)NCc2ccco2)n1C,0% (inactive)
17,Cc1ccc2[nH]cc(C(=O)CN3CCC4(CC3)OCCO4)c2c1,0% (inactive)
18,CC(=O)NCCc1nc2ccccc2[nH]1,0% (inactive)
19,COc1cccc(NC(=O)N2CCCC2C(=O)NC(C)C)c1 (stereo not given),0% (inactive)
20,O=C(CSc1ncnc2c1cnn2-c1ccccc1)Nc1ccccc1,5% (inactive)

row,Compound,inhibition
1,Cc1nnc(NC(=O)CSc2nc3c(c(=O)n2C)SC(C)C3)s1 (stereo not given),5% (inactive)
2,COCCN1Cc2cccc(C(=O)Nc3cccnc3)c2C1=O,1% (inactive)
3,O=C(OCn1nnc2ccccc2c1=O)c1cc2ccccc2o1,2% (inactive)
4,CCOc1ccccc1N(C(=O)Cn1nnnc1-c1ccc(C)o1)C(CC)C(=O)NC(C)(C)C (stereo not given),0% (inactive)
5,Cc1cccc(N2CCN(C(=O)c3cc4c(=O)[nH]c5ccccc5c4n3C)CC2)c1C,7% (inactive)
6,Cc1ccc(-c2nn(-c3ccccc3)cc2/C=C(\C#N)c2cccc(C#N)c2)o1,0% (inactive)
7,Cc1ccc(C2CC(c3cccc(Br)c3)Nc3nnnn32)cc1 (stereo not given),1% (inactive)
8,CCOCCCNC(=O)c1ccc2c(c1)N(Cc1ccccc1)C(=O)CS2=O (stereo not given),0% (inactive)
9,COc1ccc(-n2c(SCCC(=O)O)nnc2-c2ccncc2)cc1,5% (inactive)
10,CCOCCOc1nc2c(c(=O)n(C)c(=O)n2C)n1Cc1ccc(C)cc1,0% (inactive)
11,CCOC(=O)N1CCN(c2cc3nccnc3cc2F)CC1,6% (inactive)
12,CCOC(=O)NC(=O)CSc1nnnn1-c1ccc(Cl)cc1,0% (inactive)
13,CN(C)CC(O)COc1ccc(-c2ccc(C#N)cc2)cc1 (stereo not given),3% (inactive)
14,CCCCOc1ccc(CSc2n[nH]c(C)n2)cc1,0% (inactive)
15,Oc1cnc2ccccc2c1CN1CCOCC1,4% (inactive)
16,CCCn1cc(C(CC(=O)O)C(=O)O)c2ccccc21 (stereo not given),8% (inactive)
17,C=CCn1c(=O)c2ccccc2n2c(SCC(=O)Nc3cc(C)on3)nnc12,0% (inactive)
18,CC(=O)c1sc(NC(=O)C2COc3ccccc3O2)nc1C (stereo not given),3% (inactive)
19,O=C(c1ncn[nH]1)N1CCN(c2nc(-c3ccccc3)cs2)CC1,5% (inactive)
20,Cc1ccc(CCSCC(=O)O)cn1,0% (inactive)
